# In all, about 340,000 compounds went through this assay and about 1,000 (0.29%) were called active. No stated cut-off is given here; in the data, inconclusive means inhibition above about 29% without an active follow-up result; inactive means below that. Only a sample is shown. Measured potencies and affinities stand elsewhere.
# Target: Genome polyprotein (Dengue virus type 2 (strain 16681-PDK53)) (UniProt P29991)
# Test: Dengue-2 NS5 methyltransferase inhibitors, primary screen, biochemical, confirmation dose response (AID 588689)
# Settings: Dengue-2 NS5 methyltransferase capping enzyme assay, at 25 µM, stronger effect = higher value
# [1] = measured here: pilot screen replicate inhibition
Compound,inhibition,inhibition [1] [%]
CN(C1CCCCC1)S(=O)(=O)c1ccc(S(=O)(=O)N2CCN(C(=O)c3ccccc3F)CC2)cc1,-5.65% (inactive),
Cc1onc(-c2ccccc2)c1C(=O)Nc1ccc(Cl)cn1,-2.24% (inactive),
Cc1cc(NC(=O)CSCc2nc(-c3cccc(F)c3)oc2C)no1,4.17% (inactive),
COc1ccc(N(CC(=O)NCCSC2CCCCC2)S(=O)(=O)c2ccc(C)cc2)cc1,-4.51% (inactive),
Cc1cccc(N2C(=O)CC(N3CCOCC3)C2=O)c1 (centres undefined),0% (inactive),
O=C1C(Cl)=C(N2CCCCCC2)C(=O)N1c1ccccc1,-0.82% (inactive),
O=C1C(Cl)=C(N2CCCCCC2)C(=O)N1c1ccc(Cl)cc1,2.94% (inactive),
CN1CCN(C2=C(Cl)C(=O)N(c3cccc(Cl)c3)C2=O)CC1,12.9% (inactive),
CC1CCCN(C2=C(Cl)C(=O)N(c3cccc(Cl)c3)C2=O)C1 (centres undefined),5.18% (inactive),
Cc1ccc(N2C(=O)C(Cl)=C(N3CCOCC3)C2=O)c(C)c1,5.79% (inactive),
COc1cc(C(=O)C(O)c2ccc(O)c(OC)c2)ccc1O (centres undefined),0% (inactive),
CN(Cc1cnn(-c2ccc(F)cc2)c1)Cc1nc(Cc2ccccc2)no1,-8.38% (inactive),
COC(=O)c1ccccc1C(=O)N1CCC(CCC(=O)NC2CC2)CC1,-9.72% (inactive),
CC(C)NC(=O)CSc1nccc(-c2cccs2)n1,6.26% (inactive),
CC(=O)C1=NN(c2ccccc2)C2(S1)S/C(=C\c1ccccc1)C(=O)N2c1ccccc1 (centres undefined),3.22% (inactive),
Cc1ccc(SCCc2cc[n+](CC(=O)c3ccccc3)cc2)cc1,-23.5% (inactive),
CCOc1ccc(-n2c(SCc3cc(=O)oc4cc(C)ccc34)nnc2-c2cccnc2)cc1,-5.85% (inactive),
COCC(COS(N)(=O)=O)Cc1ccccc1 (centres undefined),-5.61% (inactive),
C/C(=N\NS(=O)(=O)c1ccccc1)c1ccc2c(c1)OCCO2,-5.78% (inactive),
CC(=O)NCCc1nc2cc(NC(=O)c3ccc(F)cc3)ccc2n1C,0.65% (inactive),
COc1ccc(C2=CC(=O)CC(C)(C)C2)cc1OC,-7.08% (inactive),

Compound,inhibition,inhibition [1] [%]
CCn1c(CNC(=O)c2ccccc2F)nnc1SCC(=O)Nc1nncs1,-2.93% (inactive),
O=C1C(Cl)=C(N2CCCCCC2)C(=O)N1c1ccc(Br)cc1,4.71% (inactive),
COC(=O)c1cccc(N2C(=O)c3cccnc3C2=O)c1,1.12% (inactive),
COC(=O)c1cccc(N2C(=O)C3CC=CCC3C2=O)c1 (centres undefined),-7.22% (inactive),
O=C1C(Cl)=C(N2CCCC2)C(=O)N1c1ccc(F)cc1,10.2% (inactive),
Cc1ccc(N2C(=O)C(Cl)=C(NCCO)C2=O)c(C)c1,-3.68% (inactive),
Cc1ccc(N2C(=O)C(Cl)=C(N3CCCCCC3)C2=O)c(C)c1,-10.4% (inactive),
N=C1c2ccccc2CN1NC(=O)CC12CC3CC(CC(C3)C1)C2,-6.39% (inactive),
COc1ccc(NCc2nnc(SCC#N)n2-c2ccccc2OC)cc1,4.71% (inactive),
O=C(COC(=O)COc1ccccc1)NC12CC3CC(CC(C3)C1)C2,3.65% (inactive),
CC1=CC(C)(C)N(C(=O)CN2C(=O)CCC2=O)c2ccccc21,4.64% (inactive),
C/C(=N\OCC(=O)Nc1cc(C)cc(C)c1)c1ccc2c(c1)OCCO2,-2.91% (inactive),
O=C1COC(c2ccccc2O)=NN1CCCl,4.57% (inactive),
O=C(CN1C(=O)NC2(CCCC2)C1=O)OCCOc1ccc(Br)cc1,-1.44% (inactive),
CCOC(=O)[C@H](C)N1[C@H](C)[C@H](c2ccccc2)Oc2ccc(Cl)cc2S1(=O)=O,-5.21% (inactive),
Cc1ccc2cc(C=O)c(Cl)nc2c1,-3.88% (inactive),
Cc1ccc2cc(C=O)c(N(C)C)nc2c1,1.3% (inactive),
COc1ccc(C(=O)NC2CCCCCCC2)cc1OC,-1.55% (inactive),
CCN=c1scc(C)n1/N=C/c1ccsc1,2.4% (inactive),
CC(C)N=c1scc(-c2cccs2)n1/N=C/c1ccc(O)c(O)c1O,16.7% (inactive),
CCN=c1scc(-c2ccco2)n1/N=C/c1ccc(O)cc1,4.53% (inactive),

Compound,inhibition,inhibition [1] [%]
CN=c1scc(-c2cccs2)n1/N=C/c1ccccc1O,-0.73% (inactive),
CCN=c1scc(C)n1/N=C/c1cc(Br)c(O)c(Br)c1,9.36% (inactive),
CN=c1scc(-c2ccccc2F)n1/N=C/c1ccc(O)c(O)c1O,26.9% (inactive),
CN=c1scc(C)n1/N=C/c1ccc(O)cc1O,2.07% (inactive),
CN=c1scc(-c2ccco2)n1/N=C/c1ccc(O)c(O)c1,-2.15% (inactive),
COc1ccc(S(=O)(=O)NCCCN2CCCC2=O)cc1OC,-6.1% (inactive),
CC(C)(C)[C@@H]1C=C(C(=O)O)[C@H](c2ccc(Cl)cc2)N1S(=O)(=O)c1ccccc1,-3.97% (inactive),-4.61
Cn1c(SCC(=O)Nc2ccccc2)nc2c([nH]c3ccccc32)c1=O,-11.1% (inactive),
Nc1ccn([C@@H]2O[C@H](CNC(=O)[C@@H](Cc3cccnc3)NC=O)[C@@H](O)[C@H]2O)c(=O)n1,-7.38% (inactive),
Cc1cc2nc(C)c3c(n2n1)CCC3,-6.57% (inactive),
Nn1c(COc2ccccc2F)nnc1SCC(=O)NC1CCCC1,-8.38% (inactive),
O=C1c2ccccc2NC(c2ccc(-c3ccc(F)cc3)o2)N1O (centres undefined),13.4% (inactive),
CC1=NN(c2ccc(C)cc2)C(=O)/C1=C/c1ccc(-c2cc([N+](=O)[O-])ccc2O)o1,21.8% (inactive),
Cc1c(C(=O)O)cccc1-c1ccc(/C=C2/NC(=O)N(c3ccccc3)C2=O)o1,-1.55% (inactive),
O=C(O)c1ccccc1-c1ccc(/C=C2\SC(=O)N(c3ccccc3)C2=O)o1,25.1% (inactive),
Cc1ccc(CN2C(=O)N/C(=C/c3ccc(-c4ccc(C(=O)O)cc4)o3)C2=O)cc1,14.9% (inactive),
CC1=NN(c2ccc(Cl)c(C(=O)O)c2)C(=O)C1,10.9% (inactive),
CCCOC(=O)c1cc(-c2ccc(/C=C3/C(=O)N(C)C(=O)C(C#N)=C3C)o2)ccc1Cl,-12.3% (inactive),-8.18
CN1C(=O)/C(=C/c2ccc(-c3ccccc3[N+](=O)[O-])o2)SC1=Nc1ccc(Cl)c(C(=O)O)c1,24.5% (inactive),
CCOC(=O)c1cc(-c2ccc(/C=N\n3cnnc3)o2)ccc1Cl,-3.91% (inactive),
